An excerpt weighted towards active compounds, which were near 1.9% of everything screened.
aDG glyco up: activators of alpha-DG glycosylation, primary screen, uHTS, Pro5-aDG cells, AlphaScreen. alpha-DG glycosylation AlphaScreen (IIH6); 0% Pro5, 100% B10-LARGE cell signal. activation, % at 10 µM. actives 0.22% (n = 360,000);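 active = activation of at least 8% versus controls, or a plate z-score of at least 8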;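 note: Pro5 are CHO cells carrying HIG-tagged alpha-DG that lacks glycosylation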
EBNA-1 inhibitor: EBNA-1 DNA-binding inhibitors, primary screen, biochemical, fluorescence polarization. inhibition, % at 14.8 µM. actives 0.34% (n = 300,000); in the data active = inhibition above about 28%
NR1D1 modulator: modulators of Rev-erb alpha DNA binding, primary screen, biochemical, FITC-DNA, fluorescence polarization, uHTS. Rev-erbα–FITC-DNA binding, 90 min. AID 1259318, 2017. actives 0.79% (n = 370,000). activity, % at 10 µM. Nuclear receptor subfamily 1 group D member 1 (Homo sapiens), P20393;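 active = activity above about 14%, limit read from the data; passing the limit was not always enough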
Target sequence (P20393 whole entry, looked up): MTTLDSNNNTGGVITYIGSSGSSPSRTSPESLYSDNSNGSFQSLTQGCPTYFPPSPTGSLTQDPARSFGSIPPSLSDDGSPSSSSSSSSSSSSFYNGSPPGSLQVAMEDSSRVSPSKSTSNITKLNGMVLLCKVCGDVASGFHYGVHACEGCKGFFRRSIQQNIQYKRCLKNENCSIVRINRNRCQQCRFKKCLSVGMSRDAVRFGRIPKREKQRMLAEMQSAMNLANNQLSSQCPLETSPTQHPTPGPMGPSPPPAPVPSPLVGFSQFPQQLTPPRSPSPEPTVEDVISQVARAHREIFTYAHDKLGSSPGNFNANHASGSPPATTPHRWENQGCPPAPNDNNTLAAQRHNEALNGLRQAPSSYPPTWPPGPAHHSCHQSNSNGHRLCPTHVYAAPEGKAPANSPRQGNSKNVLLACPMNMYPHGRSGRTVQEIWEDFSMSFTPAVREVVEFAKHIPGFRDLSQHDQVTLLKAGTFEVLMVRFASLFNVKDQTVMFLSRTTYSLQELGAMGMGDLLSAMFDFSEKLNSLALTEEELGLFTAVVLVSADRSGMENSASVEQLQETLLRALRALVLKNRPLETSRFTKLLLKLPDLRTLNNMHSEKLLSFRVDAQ
ZTA DNA inh: blocks Epstein-Barr virus ZTA, an EBNA-1 counter-screen; ZTA-DNA binding, fluorescence polarization; P03206; AID 2234; inhibition, % at 11 µM; actives 0.15% (n = 320,000); in the data active = inhibition above about 33%
PG9 Ab binder: binders of HIV-1 gp120 antibody PG9, primary screen, biochemical, TR-FRET | inhibition, % at 6.7 µM | actives 0.43% (n = 360,000) | HIV-1 gp120 / PG9 antibody interaction | TR-FRET gp120-PG9 antibody binding | AID 624416, 2012; in the data active = inhibition above about 8.5%
p47phox inh: p47phox/p22phox peptide binding inhibitors, primary screen, biochemical, uHTS, NADPH oxidase regulatory subunit. Neutrophil cytosol factor 1 (Homo sapiens), P14598. actives 0.53% (n = 220,000). fluorescence polarization, 2 h. AID 1274, 2008. inhibition, % at 24.7 µM;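 active = inhibition above about 30%, limit read from the data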
PG9 bind confirm: binders of anti-gp120 antibody PG9, confirmation, biochemical, TR-FRET | shares compounds with PG9 Ab binder | TR-FRET PG9 antibody binding | inhibition, % at 6.7 µM | actives 90% (n = 1,500); in the data active = inhibition above about 9%
PGV04 Ab binding: binders of control antibody PGV04, counter-screen for PG9 antibody binder project, biochemical, TR-FRET, distinct HIV envelope site. shares compounds with PG9 Ab binder. TR-FRET PGV04 antibody-gp120 binding. inhibition, % at 6.7 µM. actives 95% (n = 1,500). AID 651604, 2012; in the data active = inhibition above about 9.5%
PG9 binder DR: small-molecule binders of antibody PG9, dose response, biochemical, TR-FRET, HIV-1 gp120 antibody; TR-FRET PG9 antibody-gp120 binding inhibition; IC50, µM; AID 651848, 2012; 95 tested, under 10 active; shares compounds with PG9 Ab binder; in the data active = IC50 below about 10 µM
PGV04 DR counter: binders of control antibody PGV04, dose response, counter-screen for PG9 antibody binder project, biochemical, TR-FRET, distinct HIV envelope site; shares compounds with PG9 Ab binder; TR-FRET binding to control antibody PGV04; IC50, µM; actives 20% (n = 95)
PG126 DR counter: binders of control antibody PG126, dose response, counter-screen for PG9 antibody binder project, biochemical, TR-FRET, distinct HIV envelope site; shares compounds with PG9 Ab binder; TR-FRET binding to antibody PG126, counterscreen; IC50, µM; actives 20% (n = 95); AID 651939, 2012
NR1D1 mod conf: modulators of Rev-erb alpha DNA binding, confirmation, biochemical, FITC-DNA, fluorescence polarization, single point | 90 min | actives 61% (n = 3,000) | AID 1259319, 2017 | activation, % at 25 µM | shares compounds with NR1D1 modulator;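 active = activation at or above a set limit, or at least 3 SD above the negative control mean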
RORg DNA counter: modulation of RORgamma DNA binding, dose response, counter-screen for Rev-erb alpha modulator project, biochemical, fluorescence polarization, FITC-DNA; shares compounds with NR1D1 modulator; purified RORgamma protein-FITC-DNA binding; IC50, µM; actives 8% (n = 910); AID 1259320, 2017;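 active = Compounds whose fitted half-maximal concentration for disrupting protein-DNA binding is below 10 micromolar; the record names Rev-erb in its text, so the target is in doubt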
Each line names hits and unclear results; the compound was inactive in the other large screens (follow-up assays come after a bar, where shown). Cut-off read from the data, not from the text of the source, unless noted: active = IC50 below about 9 µM; inactive = the rest.

COc1ccc(C(=O)Nc2nnc(Cc3ccccc3)s2)c(OC)c1	NR1D1 modulator 71, PG9 Ab binder 68 (no result: p47phox inh) | PG9 bind confirm 39 | PGV04 Ab binding 32 | PG9 binder DR inactive | PGV04 DR counter inactive | PG126 DR counter inactive | NR1D1 mod conf 53 | RORg DNA counter inactive
Cc1ccc(C)c(Cn2c(=O)n(CCCC(=O)NCc3ccco3)c(=O)c3ccccc32)c1	none
Cc1onc(-c2ccccc2)c1C(=O)Nc1nc(-c2cc(F)ccc2F)cs1	NR1D1 modulator 55, PG9 Ab binder 52 | PG9 bind confirm 50 | PGV04 Ab binding 65 | NR1D1 mod conf 65 | RORg DNA counter inactive
Cn1c(-c2ccc(C=O)s2)nc2c3ccccc3c3ccccc3c21	NR1D1 modulator 135, PG9 Ab binder 8.9 | PG9 bind confirm inactive | PGV04 Ab binding inactive | NR1D1 mod conf 114
CCc1cc2cc(C(=O)Nc3ccc(F)cc3)sc2s1	NR1D1 modulator 78, PG9 Ab binder 46 | PG9 bind confirm 53 | PGV04 Ab binding 60 | NR1D1 mod conf 63 | RORg DNA counter inactive
COc1cccc(-c2ccc(C#N)c(SCC(=O)NCCc3cccc(Cl)c3)n2)c1	NR1D1 modulator 34, PG9 Ab binder 22 | PG9 bind confirm 24 | PGV04 Ab binding 43 | NR1D1 mod conf 23
CCN(C(=O)C1CCCN(c2nnc(-n3cccc3)s2)C1)c1ccccc1C (stereo not given)	none (no result: aDG glyco up, EBNA-1 inhibitor, ZTA DNA inh, PG9 Ab binder, p47phox inh)
Cc1cccc(NC(=O)CSc2ncnc3c2oc2ccccc23)c1	NR1D1 modulator 601, PG9 Ab binder 66 | PG9 bind confirm inactive | PGV04 Ab binding 47 | NR1D1 mod conf 631 | RORg DNA counter 1
COC(=O)c1c(C)cc(O)cc1O	none (no result: p47phox inh)
O=C(CSc1ncnc2sc3c(c12)CCCC3)Nc1ccc(Oc2ccccc2)cc1	none (no result: aDG glyco up, EBNA-1 inhibitor, ZTA DNA inh, PG9 Ab binder, p47phox inh)
C[C@@H]1COc2cc(Br)ccc2S(=O)(=O)N1Cc1cn(CCC2OCCCO2)nn1	none (no result: aDG glyco up, EBNA-1 inhibitor, ZTA DNA inh, PG9 Ab binder, p47phox inh)
Cc1nc2sc(C(=O)OCC(=O)N3c4ccccc4CC3C)c(C)c2c(=O)[nH]1 (stereo not given)	NR1D1 modulator 20, PG9 Ab binder 9.9 | PG9 bind confirm 21 | PGV04 Ab binding 26 | NR1D1 mod conf inactive
CCN1/C(=C\c2ccc3cc(C)ccc3[n+]2CC)Sc2cc(C)c(C)cc21	none (no result: EBNA-1 inhibitor, ZTA DNA inh)
CC(Oc1ccccc1F)C(=O)NNC(=O)C1CC(=O)N(c2ccc3c(c2)OCCO3)C1 (stereo not given)	none (no result: p47phox inh)
CCN(CC)C(=O)CC[C@@H]1CC[C@]2(CCCN(Cc3nccs3)C2)O1	none (no result: aDG glyco up, EBNA-1 inhibitor, ZTA DNA inh, PG9 Ab binder, p47phox inh)
COC(=O)C1CN(Cc2cn(Cc3ccc(OC)cc3)nn2)CCS(=O)(=O)N1Cc1ccc(F)cc1 (stereo not given)	none (no result: aDG glyco up, EBNA-1 inhibitor, ZTA DNA inh, PG9 Ab binder, p47phox inh)
CCOC(=O)CSc1nc2cc(OCC)ccc2cc1C#N	NR1D1 modulator 83, PG9 Ab binder 28 | PG9 bind confirm 38 | PGV04 Ab binding 58 | NR1D1 mod conf 72 | RORg DNA counter inactive
COc1ccc(S[C@]2(C(=O)N3CCN(C(C)=O)CC3)CC(=O)N(C(=O)CCc3ccccc3)[C@@H]2c2ccc(OC)cc2)cc1	none (no result: aDG glyco up, EBNA-1 inhibitor, ZTA DNA inh, PG9 Ab binder, p47phox inh)
Cc1c(-c2ccc(Cl)cc2)oc(=O)c2c(N)n(-c3ccccc3)nc12	NR1D1 modulator 49, PG9 Ab binder 36 | PG9 bind confirm 31 | PGV04 Ab binding 39 | NR1D1 mod conf 49 | RORg DNA counter inactive
C#C[C@]1(O)CCC2C3CCc4cc(OC5CCCC5)ccc4C3CC[C@@]21C (stereo not given in full)	none (no result: aDG glyco up, EBNA-1 inhibitor, ZTA DNA inh, PG9 Ab binder, p47phox inh)
CCN(C[C@H]1N[C@@](C)(C(=O)OC)[C@H]2C(=O)N(Cc3ccccc3)C(=O)[C@@H]12)C(=O)c1ccccc1	none (no result: EBNA-1 inhibitor, ZTA DNA inh, p47phox inh)
O=C(NCC1CCCO1)c1cc(-c2ccccc2)nc2ccc(Br)cc12 (stereo not given)	NR1D1 modulator 33, PG9 Ab binder 15 (no result: p47phox inh) | PG9 bind confirm 19 | PGV04 Ab binding 25 | NR1D1 mod conf 26
Cc1ccc2cc(C#N)c(SCC(=O)NNC(=O)Cc3ccccc3)nc2c1	NR1D1 modulator 52, PG9 Ab binder 20 (no result: EBNA-1 inhibitor, ZTA DNA inh) | PG9 bind confirm 38 | PGV04 Ab binding 41 | NR1D1 mod conf 44 | RORg DNA counter inactive
Cc1cccc(CCNC(=O)c2ccc(Sc3ccccc3Cl)c([N+](=O)[O-])c2)c1	none (no result: aDG glyco up, EBNA-1 inhibitor, ZTA DNA inh, PG9 Ab binder, p47phox inh)
COc1ccc(-n2nc(C(=O)NCC(=O)NCc3ccc(F)cc3)c3ccccc3c2=O)cc1OC	NR1D1 modulator 54, PG9 Ab binder 28 (no result: p47phox inh) | PG9 bind confirm 34 | PGV04 Ab binding 49 | NR1D1 mod conf 39 | RORg DNA counter inactive
COc1cn(-c2ccccc2)nc1C(=O)Nc1ccc(C)cc1	none (no result: p47phox inh)
Cc1ccc(NC(=O)CSc2ccc(-c3cccnc3)nn2)cc1	none (no result: p47phox inh)
COc1cccc(-c2nc(CS(=O)(=O)CC(=O)NCc3ccccc3)c(C)o2)c1	none
COc1ccc(NC(=O)COC(=O)c2cc(SC)ccc2Cl)c(OC)c1	NR1D1 modulator 34, PG9 Ab binder 18 | PG9 bind confirm 30 | PGV04 Ab binding 45 | NR1D1 mod conf 29
Cc1ccc(-c2nc3ncccc3o2)cc1NC(=O)COc1ccccc1	NR1D1 modulator 22, PG9 Ab binder 9.1 | PG9 bind confirm 13 | PGV04 Ab binding 18 | NR1D1 mod conf inactive
